Measurements reported in ChEMBL document CHEMBL3988442, “University of Dundee, Small-Polar-MMV Screening Library” (2021).

Target: T1, Aspartate--tRNA(Asp/Asn) ligase (Mycobacterium tuberculosis (strain ATCC 25618 / H37Rv)) (UniProt P9WFW3)
T1 sequence (whole entry): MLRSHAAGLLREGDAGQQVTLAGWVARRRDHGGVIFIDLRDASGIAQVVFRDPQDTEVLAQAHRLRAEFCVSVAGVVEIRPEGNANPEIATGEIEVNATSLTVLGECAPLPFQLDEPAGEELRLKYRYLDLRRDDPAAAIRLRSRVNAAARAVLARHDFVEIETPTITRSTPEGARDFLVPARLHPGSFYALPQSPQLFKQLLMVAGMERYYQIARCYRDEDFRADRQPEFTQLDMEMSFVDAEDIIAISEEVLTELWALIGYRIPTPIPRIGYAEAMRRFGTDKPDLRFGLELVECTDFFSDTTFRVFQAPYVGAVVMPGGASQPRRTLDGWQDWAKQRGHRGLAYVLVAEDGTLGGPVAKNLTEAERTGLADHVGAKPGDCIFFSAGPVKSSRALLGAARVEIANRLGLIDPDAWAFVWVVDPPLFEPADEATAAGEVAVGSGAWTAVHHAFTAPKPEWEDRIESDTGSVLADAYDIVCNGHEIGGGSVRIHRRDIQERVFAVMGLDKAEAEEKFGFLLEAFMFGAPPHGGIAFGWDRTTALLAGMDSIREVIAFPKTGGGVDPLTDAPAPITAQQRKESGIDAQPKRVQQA
Experiment: Assay for Asp RNA synthetase-1 from Mycobacterium tuberculosis
Format: functional
Set-up: scale not given: in the data most compounds retested in dose-response had high values
Settings: 30 µM

Row | SMILES | Percent Effect
1 | COc1cccc(CNCc2nnc3n2CC(C(F)(F)F)CC3)c1 (centres undefined) | -0.0987%
2 | NC(=O)C1CN(C(=O)Nc2ccccc2-c2cccs2)CCO1 (centres undefined) | -9.88%
3 | Cc1nc(N2CCCC2)nc2c1CCN(Cc1ccco1)CC2 | 8.76%
4 | Cc1occc1C(=O)N1CCO[C@H]2[C@@H](Oc3ccccn3)CC[C@@H]21 | -0.28%
5 | Cc1nccc(CN2CC[C@H](Oc3cccc(F)c3)[C@@](C)(O)C2)n1 | -0.368%
6 | CC(C)OCc1ccc(CNC(=O)CC(F)(F)F)cc1 | -1.66%
7 | Cc1nc(CN2CCCC(NCCOc3ccccc3)C2)no1 (centres undefined) | -8.02%
8 | Cc1ccc(C)n1-c1ccc(C(=O)NCCNc2ncccn2)cc1 | 5.76%
9 | CCNC(=O)c1nc2c(s1)CCCN2S(C)(=O)=O | 7.8%
10 | CC(C)Oc1cccc(C(=O)C2CCCN(C(=O)c3ncn[nH]3)C2)c1 (centres undefined) | 0.948%
11 | CN(C)C(=O)[C@H]1C[C@@H]2CN(S(=O)(=O)Cc3ccccc3)C[C@H]1O2 | 3.99%
12 | CC(NC(=O)NCCCc1n[nH]c(N)c1C#N)c1ccccc1 (centres undefined) | 1.03%
13 | COCCN(Cc1ccc(F)cc1Cl)C(=O)c1ccncc1 | -5.35%
14 | O=C(CCSc1ccc(F)cc1)NS(=O)(=O)c1ccc2c(c1)OCCO2 | -0.411%
15 | CN(C)C(=O)CO[C@@H]1CC[C@H]2[C@H]1OCCN2C(=O)C1CCOCC1 | -1.59%
16 | Cn1cc(N2CCC3(CCN(Cc4nccs4)C3)C2=O)cn1 (centres undefined) | -0.749%
17 | CCn1cnnc1CNC(=O)N1CCN(c2cccs2)CC1 | -5.34%
18 | CC1CCN(CCCNS(=O)(=O)c2cccc(F)c2)CC1 | 11.5%
19 | CC(=O)N1CCCN(CC(C)(O)c2cccc(C(F)(F)F)c2)CC1 (centres undefined) | 0.301%
